The whole screen tested about 420,000 compounds, of which about 50,000 (12%) were called active. Where a call stands in place of a potency, no number is given. Not shown: some 26% with an inconclusive outcome. The call rests on the fitted dose curve; in most records, active means well fitted inhibition curve with a large enough effect; inconclusive means small, poorly fitted or top-dose-only effect; inactive means flat fitted curve, though single readings scatter. The full list was thinned out, with actives kept by preference.
Potency means the concentration at half of the fitted maximal effect.

This experiment is described as follows: qHTS for Inhibitors of human tyrosyl-DNA phosphodiesterase 1 (TDP1): qHTS in cells in presence of CPT. Further: nearly all actives have a fitted effect of over 55% in size. Conditions: chicken DT40 Tdp1-/-;hTDP1 cells + 20 nM CPT, ATP luminescence, 48 h; series mostly up to 46.2 µM. The gist of the method:
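Chicken DT40 Tdp1-/- cells complemented with human TDP1, 400 cells/well, exposed to compounds plus 20 nM camptothecin for at least 48 h at 37 C; viability read as ATP content by CellTiter-Glo luminescence.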
A general note: Quantitative high-throughput screening tests each substance at several concentrations.
Take `COc1ccc(Cl)cc1NC(=O)COc1ccc2c(c1)OCO2`: the Potency entry is “inactive”. The same measure for `CN(C(=O)CSc1nnc(-c2c[nH]c3ccccc23)o1)C1CCS(=O)(=O)C1` (configuration not stated): “inactive”. As to `CC(NC(=O)c1cccc(S(=O)(=O)N2CCc3ccccc3C2)c1)c1ccco1` (configuration not stated), the Potency entry was “inactive”. The same measure for `CCOc1ccc(NC(=O)Cn2c(=O)n(CCCC(=O)NCc3ccc4c(c3)OCO4)c(=O)c3ccccc32)cc1`: “inactive”; for `CCOC(=O)CSC1=N/C(=C/c2ccc(-n3cncn3)cc2)C(=O)N1C(C)=O`: 20.6 µM (active). Then `O=C(CCc1c[nH]c2ccccc12)NCCOc1ccccc1`, with “inactive”; and `CN(CC(=O)Nc1c(Cl)cccc1Cl)C(=O)CC1OC(=O)c2ccccc21` (configuration not stated), with “inactive”; and `CCn1cc(C(=O)NCCC(=O)NCCO)c(=O)c2cc3c(cc21)OCO3`, with “inactive”. Consider `COc1cc(OC)cc(C(=O)NCC(=O)N2CCCCCCC2)c1`, for which the Potency entry was “inactive”. The same measure for `CCCC(=O)Nc1cccc(NC(=S)NC(=O)C(C)Oc2ccc(Cl)cc2Cl)c1` (configuration not stated): “inactive”; for `CCOC(=O)CCCCCC(=O)Nc1ccc2c(c1)CC(=O)N([C@@H](C)CO)C[C@H](C)[C@@H](CN(C)Cc1ccccc1)O2`: 18.4 µM (active); for `O=C1C[C@@H]2c3c(cccc3CN1Cc1ccccc1)C[C@@H](O)[C@H]2O`: “inactive”.

As to `Cc1ccc(-c2nnc(CN3CCN(C)CC3)o2)cc1`, the Potency entry was “inactive”. For `COc1ccc(CCNC(=O)CN(C)S(=O)(=O)c2ccc3nc(C)sc3c2)cc1OC`, the Potency result is “inactive”. Then `O=C(CN1CCN(c2ccc(Cl)cc2)CC1)c1ccccc1`, with “inactive”; and `COC(=O)C(CC(=O)Nc1cc(C)ccc1C)Nc1ccccc1OC` (configuration not stated), with “inactive”.

Turning to `COc1ccc2c(c1)c1nc3n(c(=O)c1n2CC(=O)Nc1ccccc1)CCS3`, the Potency result was “inactive”. With `CCc1ccccc1NS(=O)(=O)c1ccc2nc(-c3ccccc3)[nH]c2c1`, the Potency is 20.6 µM (active). For `COc1ccc(CCNC(=O)CCNS(=O)(=O)c2cc(Br)cnc2N)cc1OC`, the Potency result is “inactive”.

On to `CCCS(=O)(=O)NC(=O)C1(C)CCCN(C(=O)c2ccnc(Cl)c2)C1` (configuration not stated), for which the Potency result was “inactive”. Then `CC(C)(C)OC(=O)NC(Cc1ccccc1)C(=O)NC(CSC1CCCCO1)C(=O)NN` (configuration not stated), with “inactive”. With `C[C@H](CO)N1C[C@H](C)[C@@H](CN(C)C(=O)c2cccc(F)c2)Oc2cc(-c3cncnc3)ccc2S1(=O)=O`, the Potency result was “inactive”. As to `COc1ccc(C2CC(c3cccs3)=NN2C(=O)CCC(=O)O)cc1OC` (configuration not stated), the Potency entry is “inactive”. The same measure for `Cc1cccc(NC(=O)CSc2ncc(-c3ccccc3)[nH]2)c1C`: 25.9 µM (active); for `CCSc1nnc(NC(=O)c2cc(=O)c3cc(C)c(C)cc3o2)s1`: “inactive”; for `CCc1nnc(NC(=O)c2ccco2)s1`: “inactive”. On to `COc1ccc(C(CNC(=O)c2ccc(S(=O)(=O)Nc3ccccc3F)cc2)N(C)C)cc1` (configuration not stated), for which the Potency result was “inactive”. Take `Nc1ccc2[nH]c(=S)sc2c1`: the Potency entry is “inactive”.

As for `Cc1sc2nc(SCCO)n(-c3ccccc3)c(=O)c2c1C`, the Potency was 13 µM (active). In the case of `Cc1ccc2c(NC(=O)C3CC3)cccc2n1`, the Potency entry was “inactive”. Take `CCn1cc(C(=O)N(C)Cc2ccccc2)c(=O)c2cc(S(=O)(=O)N3CCCCCC3)ccc21`: the Potency entry was “inactive”. With `O=C(Nc1ccccc1Cl)NC1(C(=O)N2CCOCC2)CCCCC1`, the Potency result was “inactive”. The same measure for `O=S1(=O)CC(N2CCN(CCO)CC2)CN1Cc1cn(Cc2ccc(Cl)cc2)nn1` (configuration not stated): “inactive”; for `COc1c(N2CCN(C(=S)Nc3ccccc3F)C(C)C2)c(F)cc2c(=O)c(C(=O)O)cn(C3CC3)c12` (configuration not stated): “inactive”. Then `CC(C)NC(=S)Nc1cccc2cnccc12`, with “inactive”. In the case of `COc1cccc(CNS(=O)(=O)c2cc3c(cc2C)n(C)c(=O)c(=O)n3C)c1`, the Potency result was “inactive”. Then `CCN(CC)CCCNC(=S)N(CCO)Cc1cc2cc3c(cc2[nH]c1=O)OCO3`, with “inactive”; and `CC[C@]12c3[nH]c4cc(CCC(=O)N(C)C)ccc4c3CCN1C(=O)[C@@H](CC(=O)NCCCn1ccnc1)C[C@@H]2C(=O)N1CCN(C(=O)C2CC2)CC1`, with “inactive”. Then `CCN(CCN(C)C)C(=O)c1ccc2nc(C)c(N(C)C(=O)CCc3ccccc3)n2c1`, with “inactive”; and `COc1ccc(Nc2ncc(F)c(N3CCOCC3)n2)cc1`, with 20.6 µM (active); and `COc1cccc(CN(C)CC(O)COC(c2ccccc2)c2ccccc2C)c1` (configuration not stated), with 20.6 µM (active). In the case of `N#CC1=C(N)OC2=C(C(=O)CCC2)C1C1CC=CCC1` (configuration not stated), the Potency entry was “inactive”. Then `COc1ccc(S(=O)(=O)NC(CC(=O)NCc2ccccc2OC)c2ccco2)cc1` (configuration not stated), with “inactive”. Then `CCc1ccc(NC(=O)Cn2nnc(C(=O)NCc3ccc(OC)cc3)c2N)cc1`, with “inactive”; and `O=c1c([N+](=O)[O-])cccn1Cc1ccc(F)cc1Cl`, with 11.6 µM (active).

For `Cc1ccc(-c2nc3ccc(Cl)cn3c2Cc2ccccc2)cc1`, the Potency was 20.6 µM (active). The same measure for `CCN(Cc1ccccc1)C(=O)Cc1ccc(OC)c(S(=O)(=O)N2CCOCC2)c1`: “inactive”.

Turning to `O=C(NCCCN1CCOCC1)c1ccc([N+](=O)[O-])cc1[N+](=O)[O-]`, the Potency entry was “inactive”.

On to `O=C(NCc1cccc(CNC(=O)Nc2cccc(O)c2)c1)Nc1cccc(O)c1`, for which the Potency result is “inactive”.

As to `Cc1cccc(NC(=O)Nc2ccc(OCc3ccccc3)cc2)n1`, the Potency result was “inactive”. With `O=C(O)c1ccc(/C=N/NC(=S)NCc2ccccc2)cc1`, the Potency entry was “inactive”.

Turning to `O=C(COC(=O)CNC(=O)C1CCCCC1)Nc1cccc(F)c1`, the Potency entry was “inactive”. The same measure for `CC(=O)N1Cc2cc(C(=O)NCc3cccc(F)c3)nc(-c3cccc(C4=CCCC4)c3)c2[C@H]1CCO`: 18.4 µM (active); for `CN(Cc1ccccn1)Cc1nc(-c2ccc(Cl)cc2)no1`: “inactive”; for `O=C(COC(=O)c1ccc(S(=O)(=O)N2CCCCCC2)cc1)Nc1ccccc1C(F)(F)F`: “inactive”. Take `Cn1c(=O)c(-c2ccccc2)nc2cnc(N3CCNCC3)nc21`: the Potency result was “inactive”. The same measure for `CC(C)(C)OC(=O)C1=C(CO)CS[C@@H]2[C@H](NC(=O)Cc3ccccc3)C(=O)N12`: “inactive”; for `Cn1nc(-c2ccccc2)c(CSc2cccc(Cl)c2)c1Cl`: 16.4 µM (active); for `CCN(CC)CCN1C(=O)C2C(C(=O)Nc3ccc(Br)cc3)C3C=CC2(O3)C1C(=O)NC1CCCCC1` (configuration not stated): “inactive”. Consider `O=C(Cc1cccs1)N/N=C/c1ccc(OCc2ccccc2)cc1`, for which the Potency result was “inactive”. The same measure for `O=C(c1nnc(-c2ccc(Cl)cc2)o1)C1CCCC1`: “inactive”.

In the case of `COc1cc(-c2nnc(NC(=O)C3=COCCO3)o2)cc(OC)c1OC`, the Potency entry was “inactive”.

Values taken from PubChem BioAssay AID686979 (National Center for Advancing Translational Sciences (NCATS), 2013).
